Results: PubChem BioAssay (Tox21)
Unmarked numbers belong to inactive results. The source made the active and inactive calls. Calls follow the shape of the dose curve; as a rule, active = well fitted curve in the direction sought with a large enough effect in the repeat runs; inconclusive = weak or mixed curves; inactive = flat fitted curve, though single readings scatter.

assay: qHTS assay to test for compound auto fluorescence at 535 nm (green) in HepG2 cells (AID 720675); settings: green autofluorescence 485/535 nm, 1 h; series mostly up to 91.3 µM; fluorescence, % of fluorescein control: at the top concentration
Excerpt: National Center for Advancing Translational Sciences [NCATS]
NIH Chemical Genomics Center [NCGC]
U.S. Environmental Protection Agency [EPA]
National Institutes of Environmental Health Sciences [NIEHS]
National Toxicology Program [NTP]
U.S. Food and Drug Administration [FDA]
Compound auto fluorescence often interferes with screening of the compound library against various biological targets and signaling pathways. Some of these compounds may have fluorophoric properties. Such properties may interfere with the assay outputs resulting in false positives and/or negatives. To decrease such complications and ensure the compound activities are relevant in terms of biological response, the Tox21 10K compound library was screened for auto fluorescence.
From the fluorophores used as reporter signals in our screening assays, the auto fluorescence equivalencies of compounds against three fluorophores have been evaluated: Triamterene, Fluorescein and Rose Bengal sodium for blue, green and red fluorescence, respectively. The fluorescence intensities were measured using Excitation/Emission wavelengths at 405/460nm, 485/535nm and 540/590nm for blue, green and red labels, respectively. This assay includes the green fluorescence data.
Tox21 Assay Protocol Summary:
2,000 HepG2 cells in 5 uL of culture medium (MEM containing 10% FBS) per well were dispensed into black wall/clear bottom 1536-well plates using a Multidrop Combi Dispenser (ThermoFisher Scientific, Waltham, MA). The assay plates were incubated overnight at 37 C to allow cell attachment to the well bottom, followed by the transfer of 23 nL compound or DMSO vehicle by a pintool work station (Kalypsys , San Diego, CA). After the assay plates were incubated for 1 hr at 37 C and 5% CO2, fluorescence intensities in the assay plates were measured by an Envision (PerkinElmer, Shelton, CT) plate reader using three labels for measuring blue, green and red fluorescence at […] 460, 535 and 590 nm respectively.
% is scaled to controls: 0 for no effect and ±100 for the full control effect.

Row | SMILES | fluorescence, % of fluorescein control | outcome
1 | OC(c1ccc(Cl)cc1)(c1ccc(Cl)cc1)c1cccnc1 | 0.0205% | –
2 | NC(=O)C(Cl)(Cl)Cl | -0.0154% | –
3 | [O-][Cl+]O | -0.0572% | –
4 | CCC(C)(NC(=O)c1cc(Cl)c(C)c(Cl)c1)C(=O)CCl (stereo not given) | -0.0715% | –
5 | O=C1NCN(c2ccccc2)C12CCN(CCCOc1ccc(F)cc1)CC2 | -0.0855% [at 46 µM] | –
6 | CCCN(CCC)c1c([N+](=O)[O-])cc(S(C)(=O)=O)cc1[N+](=O)[O-] | 0.02% | –
7 | CC1(C)[C@H](C=C(Cl)Cl)[C@@H]1C(=O)O[C@@H](C#N)c1cccc(Oc2ccccc2)c1 | -0.0987% | –
8 | CC(C)O.CC(C)O.OCCN(CCO)CCO.OCCN(CCO)CCO.[Ti] | -0.0651% | –
9 | COC1=CC(=O)O[C@@H](CCc2ccccc2)C1 | 0.138% [at 95.7 µM] | –
10 | Clc1cccc(SC2CCNCC2)n1 | -0.0334% [at 46 µM] | –
11 | C/C=C/C=O | 0.0309% | –
12 | CCn1cc[n+](C)c1 | – | inactive
13 | CNP(=O)(OC)Oc1ccc(C(C)(C)C)cc1Cl (stereo not given) | 0.0588% | –
14 | CC(C)(OO)c1ccccc1 | 0.0336% | –
15 | COc1nn(CSP(=S)(OC)OC)c(=O)s1 | 0.164% | –
16 | C=CC(=O)NCNC(=O)C=C | 0.1% | –
17 | CCOc1nc(F)cc2nc(S(=O)(=O)Nc3c(Cl)cccc3Cl)nn12 | -0.0077% | –
18 | CN1C(=O)NC(=O)C(C)(C2=CCCCC2)C1=O (stereo not given) | – | inactive
19 | O=C=Nc1ccc(Cl)cc1 | 0.0068% | –
20 | C=CC(=O)OCCCCO | 0.0079% | –

Row | SMILES | fluorescence, % of fluorescein control | outcome
21 | CO[C@@H]1[C@H](OC(=O)NC(=O)CCl)CC[C@]2(CO2)[C@H]1[C@@]1(C)O[C@@H]1CC=C(C)C | -0.0271% [at 18.6 µM] | –
22 | O=[N+]([O-])c1cc(C(F)(F)F)cc([N+](=O)[O-])c1Cl | -0.084% | –
23 | O=Cc1ccc(Cl)cc1Cl | -0.151% | –
24 | CCCCN=C=O | -0.0286% | –
25 | CN(N=O)c1ccc([N+](=O)[O-])cc1 | -0.0878% | –
26 | CC(=O)NC1CCSC1=O (stereo not given) | – | inactive
27 | CN(C)c1ccc(N(C)C)cc1 | 0.24% | –
28 | COc1cc(CC(C)N)cc2c1OCO2 (stereo not given) | -0.239% [at 95.7 µM] | –
29 | N#Cc1ccc(Cl)cc1 | 0.0232% | –
30 | COCCOCCO | 0.0978% | –
31 | COP(=S)(OC)Oc1cc(Cl)c(I)cc1Cl | -0.0162% | –
32 | C=CCC1([C@H](C)CCC)C(=O)NC(=O)NC1=O | 0.0101% | –
33 | CC/C(=N\OC/C=C/Cl)C1=C(O)CC(C2CCOCC2)CC1=O (stereo not given) | 0.151% | –
34 | NC(=O)CI | -0.128% | –
35 | CCOc1ccc(C(C)(C)COCc2cccc(Oc3ccccc3)c2)cc1 | 0.0117% | –
36 | O=C1c2ccccc2C(=O)C1C(=O)C(c1ccccc1)c1ccccc1 | -0.0508% [at 46 µM] | –
37 | CC(O)(CS(=O)(=O)c1ccc(F)cc1)C(=O)Nc1ccc(C#N)c(C(F)(F)F)c1 (stereo not given) | – | inactive
38 | Brc1ccccc1 | -0.0074% | –
39 | Cl/C=C\Cl | -0.0115% | –
40 | O=C1C(=O)c2cccc3cccc1c23 | 0.0069% | –
